From PubChem BioAssay AID623911 (Vanderbilt High Throughput Screening Facility, 2012)
The campaign covered roughly 2,100 compounds. About 770 (37%) were called active.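 How the source made its calls: active means by-eye trace score of 1 for enhancers or -1 for inhibitors, so actives lie on both sides (some results past the limit were not filed as active); inactive means score 0, or 3 fluorescent, or 4 baseline rise.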 The list shows a part of the results.

target: G protein-activated inward rectifier potassium channel 2 (Homo sapiens) + G protein-activated inward rectifier potassium channel 1 (Homo sapiens) (UniProt P48051+P48549); experiment: GIRK1/2 thallium flux modulators, retest, confirmation, cell-based, HEK293 rmGlu8/hGIRK1/2, FluoZin-2 (AID 623911); conditions: HEK293 rmGlu8/hGIRK1/2, thallium flux FluoZin-2; actives lie on both sides; glutamate co-added at its EC20 level
Sequence (P48051 whole entry, looked up): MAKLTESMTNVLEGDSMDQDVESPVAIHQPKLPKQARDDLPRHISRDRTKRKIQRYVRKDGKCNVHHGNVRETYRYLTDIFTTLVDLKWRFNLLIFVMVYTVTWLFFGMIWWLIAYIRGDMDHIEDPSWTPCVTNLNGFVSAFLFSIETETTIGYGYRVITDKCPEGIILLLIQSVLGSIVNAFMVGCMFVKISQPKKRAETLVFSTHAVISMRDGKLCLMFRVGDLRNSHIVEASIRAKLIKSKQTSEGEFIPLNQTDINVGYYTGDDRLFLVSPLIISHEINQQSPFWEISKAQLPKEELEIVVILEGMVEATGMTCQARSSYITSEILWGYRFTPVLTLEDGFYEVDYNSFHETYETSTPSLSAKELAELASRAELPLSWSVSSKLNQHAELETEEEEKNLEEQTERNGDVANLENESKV
Sequence (P48549 whole entry, looked up): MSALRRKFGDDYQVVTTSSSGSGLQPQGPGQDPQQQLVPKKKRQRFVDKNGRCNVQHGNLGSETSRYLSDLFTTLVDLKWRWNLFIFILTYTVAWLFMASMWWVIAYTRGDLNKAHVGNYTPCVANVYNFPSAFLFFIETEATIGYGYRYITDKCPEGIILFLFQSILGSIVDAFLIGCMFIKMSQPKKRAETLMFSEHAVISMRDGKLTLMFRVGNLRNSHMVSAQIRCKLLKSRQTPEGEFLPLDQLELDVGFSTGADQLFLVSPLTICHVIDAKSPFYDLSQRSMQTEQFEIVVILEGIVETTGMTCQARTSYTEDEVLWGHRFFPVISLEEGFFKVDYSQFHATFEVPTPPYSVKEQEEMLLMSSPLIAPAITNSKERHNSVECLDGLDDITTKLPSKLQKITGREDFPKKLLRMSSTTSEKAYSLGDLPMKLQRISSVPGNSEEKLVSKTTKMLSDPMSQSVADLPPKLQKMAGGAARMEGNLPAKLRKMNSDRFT

| SMILES | manual score |
| --- | --- |
| O=c1c(-c2ccccc2)nc(-c2ccccc2)cn1O | 1 (active) |
| CC1Oc2ccccc2C=C1/C=N/NC(=O)c1ccccc1 (configuration not stated) | 0 (inactive) |
| COc1ccc(C(=O)NC(=S)N(Cc2ccccc2)Cc2ccccc2)cc1 | 1 (active) |
| Cc1c(C)[n+](=O)c2c(n1[O-])CCC2 | 0 (inactive) |
| O=C(NNC(=S)Nc1cccc(C(F)(F)F)c1)c1cccc(Cl)c1 | 0.5 (inactive) |
| CCOC(=O)c1c(NC(=S)NCCc2ccccc2)sc2c1CC(C(C)C)OC2 (configuration not stated) | 0 (inactive) |
| Cc1cccc(N2CCN(C(=O)c3ccc(Cl)c(S(=O)(=O)N4CCc5ccccc5C4)c3)CC2)c1C | 0 (inactive) |
| CC1(C)Cc2c(sc3[nH]c(=S)n(Cc4ccccc4)c(=O)c23)CO1 | 1 (active) |
| COc1ccc(N(CC(=O)NC2CCCC2)C(=O)Cn2nnc(-c3ccc(C)cc3)n2)cc1 | 0 (inactive) |
| C=CCn1c(=S)[nH]c2sc3c(c2c1=O)CCC3 | 1 (active) |
| C/C(=N\NC(=O)c1csc(C)c1C)c1ccc(Cl)s1 | 0 (inactive) |
| Cc1ccc(C)c(NC(=S)N=Nc2c(O)n(C)c3ccc(S(=O)(=O)N4CCOCC4)cc23)c1 | 0 (inactive) |
| COc1cccc(N2CCN(c3c4c(nc5ncnn35)CCC4)CC2)c1 | 0 (inactive) |
| Fc1ccc(NC(=S)NCc2ccccc2Cl)cc1 | 1 (active) |
| O=C(O)CC/C(=C\c1cc([N+](=O)[O-])ccc1Cl)c1nc2ccccc2s1 | -0.5 (inactive) |
| COc1cccc(C(=O)NC(=S)Nc2ccc3c4c(cccc24)CC3)c1 | 0 (inactive) |
| Cc1ccc2nsnc2c1NC(=S)NC(=O)c1ccco1 | 1 (active) |
| CCNC(=S)N/N=C/c1c(Cl)cccc1Cl | 0.5 (inactive) |
| O=C(NC1CC1)c1ccc(CSCc2cccc(F)c2)o1 | 0 (inactive) |
| CCCc1cc(-c2n[nH]c(=S)n2Cc2ccccc2)cs1 | 0 (inactive) |
| Cc1ccc(N2C=Nc3ccc(C)c4nc(C)cc2c34)cc1 | -1 (active) |
| CNC(=S)N/N=C/c1ccc(C(C)C)cc1 | 0 (inactive) |
| COC(=O)C1=NN(C(=O)c2ccc(C)cc2)C(O)(c2ccc(Cl)cc2)C1 (configuration not stated) | 1 (active) |

| SMILES | manual score |
| --- | --- |
| S=C(NCc1ccco1)N/N=C/c1ccc(Cl)cc1 | 0 (inactive) |
| CCCCn1c(NC(=S)Nc2ccccc2)nc2ccccc21 | 0 (inactive) |
| Oc1ccc2ccc3cccc[n+]3c2c1 | 3 (inactive) |
| COc1ccc(C(=O)NC(=S)NC(C)C)cc1Br | 0.5 (inactive) |
| CCC/C(=N/NC(=O)c1cccc(Cl)c1)c1ccccc1 | 0 (inactive) |
| CC(C)COc1ccc(Cc2cnc(N)nc2N)cc1 | 0 (inactive) |
| CCN(CC)CCCn1c(=S)[nH]c2cc(Cl)ccc2c1=O | 0 (inactive) |
| Fc1cccc2sc(Nc3nc4ccccc4s3)nc12 | 0 (inactive) |
| Cc1cccc(N2C(N)=NC(N)=NC23CCCCC3)c1 | 0 (inactive) |
| CCOC(=O)c1c(NC(=S)NC)sc2c1CC(C)(C)SC2 | 1 (active) |
| Cc1cc(C=C2C(=O)c3ccccc3C2=O)c(C)n1-c1ccccc1 | 0.5 (inactive) |
| CCc1cccc(NC(=O)CSC2=NS(=O)(=O)c3ccccc32)c1 | 1 (active) |
| CC(C)CC(=O)CN1C(=O)C2(OCCO2)c2ccccc21 | 0 (inactive) |
| CCCN1C(=O)/C(=C/c2ccc(N3CCCC3)c(C)c2)NC1=S | 3 (inactive) |
| CCN(CC)CC(O)COCCC12CC3CC(CC(C3)C1)C2 (configuration not stated) | -1 (active) |
| COc1ccccc1N=Cc1nc(-c2ccccc2)oc1OC(C)=O | 0 (inactive) |
| COc1cc(OC)c(NC(=O)CCNC(=O)Cn2cnc3ccccc3c2=O)cc1Cl | 0 (inactive) |
| Cc1cc(NC(=O)COc2ccc(Cl)cc2Cl)n(-c2ccccc2)n1 | 1 (active) |
| CCC1CCCN1Cn1cnc2c([nH]c3ccc(OC)cc32)c1=O (configuration not stated) | 0 (inactive) |
| O=C(Nc1ncc(Br)s1)C(Cc1ccccc1)n1cccc1 (configuration not stated) | 1 (active) |
| CCC(C)c1ccc(NC(=S)Nc2ccc(OC)c(OC)c2)cc1 (configuration not stated) | 1 (active) |
| CCCn1c(=N)n(CC(O)COc2cccc(C)c2)c2ccccc21 (configuration not stated) | -1 (active) |
| COc1ccc(C(C)N2CC34C=CC(O3)C(C(=O)OCC(C)C)C4C2=O)cc1 (configuration not stated) | 0 (inactive) |

| SMILES | manual score |
| --- | --- |
| CCCOc1cccc(OCCSc2nc(C)cc(=O)[nH]2)c1 | 0 (inactive) |
| COc1ccc(/C=C2\N=C(SC)NC2=O)cc1 | 1 (active) |
| COc1ccc2nc(NC(=S)N(C)C)sc2c1 | 1 (active) |
| N=c1c(C(=O)NCc2ccco2)cc2c(=O)n3ccccc3nc2n1CCc1ccccc1 | -1 (active) |
| CCC(c1nnnn1Cc1ccc(OC)cc1)N(CCCO)Cc1cc2cc3c(cc2[nH]c1=O)OCO3 (configuration not stated) | 0 (inactive) |
| CCC(C(=O)OCC(=O)Nc1ccc(Cl)c(S(=O)(=O)N(C)C)c1)c1ccccc1 (configuration not stated) | 1 (active) |
| Fc1ccc(NC(=S)N/N=C/c2ccc(F)c(F)c2)c(F)c1 | 1 (active) |
| Cc1ccc(NC(=O)c2ccc(COc3ccc4c(c3)CCC4)cc2)c(C)c1 | 0 (inactive) |
| CC1=NN(C(N)=S)C(=O)C1N=Nc1ccc(C)cc1C (configuration not stated) | 0.5 (inactive) |
| O=C(Nc1nnc(-c2ccc(Cl)cc2)o1)c1ccccc1Br | 1 (active) |
| O=C(Nn1cnnc1)c1cc2cc(Br)ccc2oc1=O | 0 (inactive) |
| CCOC(=O)c1cnn2c1[nH]c(=O)c1ccccc12 | 1 (active) |
| S=c1[nH]nc(-c2ccco2)n1/N=C/c1ccc(Br)s1 | 0 (inactive) |
| Cc1ccc(Nc2n[nH]c(C)c2[N+](=O)[O-])cc1C | -0.5 (inactive) |
| Cc1ccc(-c2nc3ccccc3o2)cc1NC(=S)NC(=O)c1cc2ccccc2o1 | 0 (inactive) |
| CC(C)CCNC(=O)C(C)N(C(=O)Cn1nnc(-c2ccc(F)cc2)n1)C1CCCC1 (configuration not stated) | 0.5 (inactive) |
| COC(=O)c1sc(NC(=S)NC(=O)c2cccc(C)c2)nc1C | 0 (inactive) |
| O=C(Nc1nc(-c2ccccn2)cs1)c1ccc(Br)s1 | 0 (inactive) |
| O=C(NC(=S)Nc1ccc(Oc2ccc(Cl)cc2)cc1)c1ccccc1 | 0 (inactive) |
| S=C(NN=C(C1CC1)C1CC1)Nc1ccccc1 | 0 (inactive) |
| COCCCNCCCOc1ccc(Cl)cc1Br | 0 (inactive) |
